The values that follow come from PubChem BioAssay (NCI).

Compounds without any hit were thinned out: in the full panel of roughly 83,000, 20% have a hit.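 96-well plates, one dose, 48 hours. Percent growth reported; active if below 10.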 A number with no mark means an inactive call. Active and inactive are the calls of the source.

The assay concerns HT29 colon. Nature of the assay: NCI-60 one-dose screen, 48 h (100 = growth as untreated, 0 = no growth, -100 = all killed). Particulars: 10 µM unless noted. Here is the method:
Growth inhibition of the HT29 human tumor cell line is measured as a screen for anti-cancer activity. Cells are grown in 96 well plates and exposed to the test compound for 48 hours. Compounds are tested at a single concentration, which is 10^-5 M for most compounds. The reported endpoint is percent growth (GI% or GIPRCNT), where numbers from 0 - 100% represent growth inhibition, and numbers from -100% - 0 represent cell death. For example, a value of 40 represents 60% growth inhibition. A value of 0 means no net growth occurred over the course of the experiment. A value of -40 indicates 40% of cells at the beginning of the experiment died by the end of the experiment. A value of -100 means all cells are dead at the end of the experiment.
NCI-60 Human Tumor Cell Lines Screen was performed using the standard one-dose NCI protocol, which is described in more detail at https://dtp.cancer.gov/discovery_development/nci-60/default.htm.
Compounds with GIPRCNT values below 10 were considered active. Activity score was based on GIPRCNT using the following formula: […]
Score is 0 for GIPRCNT values of 100 or above, 50 for GIPRCNT values of 0, and 100 for GIPRCNT values of -100.
For `O=C(/C=C/c1sc(Cl)nc1Cl)c1ccc(Br)cc1`, the growth is 91.2%.

Take `COc1ccn2c(C(C)=O)cc(C(=O)c3ccc4c(c3)Sc3ccccc3N4)c2c1`: the growth was -0.653% (active).

Consider `c1cc(-c2nnc(SSc3ncnc4nc[nH]c34)o2)ccn1`, for which the growth was 18.9%. In the case of `N#CC1=C(N)Oc2c(sc3c(Br)cccc23)C1c1ccc([N+](=O)[O-])cc1` (stereo not given) it was 2.5% (active); in that of `COc1cccc(Cc2nn3cc(-c4ccccc4)nc3s2)c1`, 54.6%. With `CC(=O)OC[C@H]1OC(Sc2sc(C(=O)c3ccc(Cl)cc3)c(N)c2-c2nc3ccccc3s2)[C@H](OC(C)=O)[C@@H](OC(C)=O)[C@@H]1OC(C)=O` (stereo not given in full) the figure was 81%; with `CN1C(=C2C(=O)OC(C)(C)OC2=O)CCC1C(=O)NCc1ccc(Cl)cc1Cl` (stereo not given), 79.5%.

`NS(=O)(=O)c1ccc(-n2nc(C(=O)N/N=C\c3ccc(F)cc3)cc2-c2ccc(Br)cc2)cc1`: the growth is 66.4%. For the compound `Cn1cc(C(=O)c2nc(-c3cn(C)c4ccc(F)cc34)no2)c2cc(F)ccc21`, the growth was 95.5%.

Take `O=C(CS(=O)c1oc(-c2cccs2)nc1S(=O)(=O)c1ccc(Br)cc1)c1ccccc1` (stereo not given): the growth was 102%. In the case of `O=CN(SSN(C=O)C1CCCCC1)C1CCCCC1` it was 108%; in that of `CCOC(=O)c1cn2ncnc(Oc3ccc(NC(=O)NCCN(CC)CC)c(Cl)c3)c2c1C`, 5.37% (active). In the case of `COc1ccc2[nH]c(-c3ccccc3)c(/C=C(\C#N)S(=O)(=O)c3ccccc3)c2c1` it was 21%; in that of `CCN1C(=O)N(CC)C2Nn3c(s/c(=C\c4ccc([N+](=O)[O-])cc4)c3=O)=NC21` (stereo not given), 109%; in that of `Cc1ccc(NC2=C(Cl)C(=O)c3nc(C)ccc3C2=O)cc1`, 82.4%. In the case of `Cc1cc(Cl)ccc1NS(=O)(=O)c1ccc(-c2cnc(C3CC3)o2)cc1` it was 5.04% (active).

As for `CCc1ccccc1-n1c(N)c(C#N)c(-c2ccc(Cl)cc2)c(C#N)c1=O`, the growth was 102%.

As to `Cc1ccc(S(=O)(=O)Oc2ccc(NC(=O)c3ccc(Cl)cc3)cc2)cc1`, the growth was 94.9%. Turning to `N#Cc1c(-c2ccccc2)nc(SCC(=O)Nc2nc(-c3ccc(Cl)cc3)cs2)[nH]c1=O`, the growth was 93.3%. With `c1ccc(-c2nc3sc(-c4ccccc4)cn3n2)cc1` the figure was 90.3%; with `COc1cc(CNS(=O)(=O)c2ccc(C)cc2)ccc1OCc1cn(-c2ccccc2)nn1`, 103%. In the case of `N#CC1=C(N)Oc2c(sc3c(Br)cccc23)C1c1ccc(Br)cc1` (stereo not given) it was 1.76% (active); in that of `CCCCNC(=O)Oc1ccc(/C(=C(\C)c2ccc(Cl)cc2)c2ccc(OCCN(CC)CC)cc2)cc1`, -10.2% (active); in that of `O=C(N/N=C/[C@H](O)[C@@H](O)[C@@H](O)[C@H](O)CO)c1ccc(NC(=O)c2cccnc2)cc1`, 111%.

With `COc1ccc(-c2ncnc3c2ncn3CC#CCCl)cc1`, the growth is 93.9%. With `COc1cccc(-c2nc(-c3ccc(NS(=O)(=O)c4ccccc4)cc3)[nH]c2-c2ccnc(Br)c2)c1` the figure was 32.8%; with `O=C(O)C(c1ccccc1)N1C(=O)CSC1=S` (stereo not given), 106%; with `CCCCC[C@H](O)C/C=C1/C(=O)C=C[C@@H]1C/C=C\CCCC(=O)OC`, 3.13% (active). Regarding `Cc1ccc(-c2nc3c(c(-c4ccccc4)nn3-c3ccccc3)c(-c3ccc(O)cc3)c2C#N)cc1`, the growth was 107%. In the case of `CSc1ncccc1C(=O)OCC(=O)Nc1oc(C)c2c(C)n[nH]c(=O)c12` it was 116%; in that of `O=C(N/N=C/c1c(Cl)cccc1Cl)c1ccc(C(F)(F)F)nc1Nc1cccc(C(F)(F)F)c1`, 15.6%; in that of `Cc1cc(O)c(C2=NN(c3ccc(S(N)(=O)=O)cc3)C(/C=C/c3ccccc3)C2)cc1Cl` (stereo not given), 33.5%. With `Oc1ccc(C#CCOc2ccccc2)cc1CNCCN(Cc1ccccn1)Cc1ccccn1` the figure was 25.5%; with `CC(=O)O.CN1[CH-]N(Cc2ccc(C#N)cc2)c2ccccc21.[Ag+]`, 94.7%; with `COc1ccc(-c2c(C(=O)NS(C)(=O)=O)n(Cc3cccc(C(F)(F)F)c3)c3ccccc23)cc1`, 97.5%. With `CCCCCCCCCCCCCCCCCCOc1ccccc1CCCOP(=O)(O)OCC[N+](C)(C)C` the figure was 12.7%. As to `C[C@]12CC[C@@H]3c4cc(OC(F)F)c(OS(N)(=O)=O)cc4CC[C@H]3[C@@H]1CC[C@@H]2O`, the growth was 13.9%. In the case of `COc1cc2cc(Oc3ccc(NC(=O)Nc4cc(C(F)(F)F)cc(C(F)(F)F)c4)cc3)c(C)nc2cc1OCCN1CCOCC1` it was 10.9%; in that of `Cc1cccc2c3c(sc12)C(c1ccc(F)cc1)C(C#N)=C(N)O3` (stereo not given), 9.55% (active); in that of `CCc1nnc(NC(=O)c2nnn(-c3ccccc3)c2-c2ccco2)s1`, 109%.
